Bioassay records as filed in PubChem.
Peg3 imprint = qHTS Assay for Compounds that Induce Erasure of Genomic Imprints. mouse ES Peg3-LacZ reporter, beta-gal luminescence, 40 h. Potency, µM (highest dose often 60.7 µM), without a hit: at the highest dose activity change, positive = activation, actives largely listed as activators. 0.02% of 110,000 active. AID 1948, 2009
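Imprint erasure is scored as LacZ activity from the silenced maternal Peg3 allele in feeder-free female ES cells cultured 40 h with LIF. Luminescence is normalized to in-plate negative controls and fitted to the Hill equation.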
p53ts 39C kill = qHTS Screen for Compounds that Selectively Target Cancer Cells with p53 Mutations: Cytotoxicity of p53ts Cells at the Nonpermissive Temperature | H1299-p53A138V viability at 39C, ATP luminescence, 24 h | Potency, µM (highest dose often 46.1 µM), for inactives: at the highest dose activity change, negative = cell killing, usual class: cytotoxic | 1.5% of 130,000 active; also: % is scaled to controls: 0 for no effect and ±100 for the full control effect; nearly all actives have a fitted effect of over 55% in size
p53ts 32C tox = qHTS Screen for Compounds that Selectively Target Cancer Cells with p53 Mutations: Cytotoxicity of p53ts Cells at the Permissive Temperature. H1299-p53A138V at 32C, ATP luminescence viability, 24 h. Potency, µM (doses to about 46.1 µM), without a hit: top-dose activity change, negative = cytotoxicity, hits mostly cytotoxic. 0.93% of 130,000 active. AID 924, 2007;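 also: 0% = DMSO and -100% = full killing by reference compound; nearly all actives have a fitted effect of over 55% in size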
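ATP-content luminescence (ATPlite) read-out after 24 h compound exposure at 32C in H1299-p53A138V cells (600/well). Tested up to 46 uM. Normalized to DMSO (0%) and 100 uM tamoxifen (100% killing); Hill-fit AC50.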
* hit, by the source's call; ! = not confirmed by another sample; [ ] = remark or other dose. A selection: hits, their analogues and other compounds. The true share with any hit is near 1.6%. Calls follow the shape of the dose curve; as a rule, active = well fitted curve in the direction sought with a large enough effect; inconclusive = small, poorly fitted or top-dose-only effect, or another doubt; inactive = no such curve, though single readings can be large; an effect the other way counts as inactive or inconclusive. Potency is read from the fitted curve at half-maximal effect.

What do the screens show for `Fc1ccccc1-n1ncc2c1ncn1nc(-c3ccccc3Cl)nc21`?
Peg3 imprint: -2%[10.9 µM]; p53ts 39C kill: -15%; p53ts 32C tox: -17%

Results for CCS(=O)(=O)N1CCCc2cc(C(=O)Nc3cccc(C(C)=O)c3)ccc21 ?
Peg3 imprint: -1%[10.9 µM]; p53ts 39C kill: 4%; p53ts 32C tox: -2%

What do the screens show for `c1ccc2c(c1)nnn2CN1CCOCC1`?
Peg3 imprint: -8%[10.9 µM]; p53ts 39C kill: -4%[9.22 µM]; p53ts 32C tox: 3%[9.22 µM]

What do the screens show for `Cc1ccc(OCCSc2nc(-c3ccccc3C)nc3cc(=O)[nH]n23)cc1Cl`?
Peg3 imprint: 23%[10.9 µM]; p53ts 39C kill: 25µM*; p53ts 32C tox: 8%

Results for COc1ccc(-c2ccc3c(N)c(C(=O)c4ccc(OC)c(OC)c4)sc3n2)cc1 ?
Peg3 imprint: 18%[10.9 µM]; p53ts 39C kill: inconclusive; p53ts 32C tox: -23%

How did CCOc1ccccc1Nc1nc(-c2ccc(C)cc2)c(CC(=O)O)s1 do in these assays?
Peg3 imprint: -6%[10.9 µM]; p53ts 39C kill: -12%; p53ts 32C tox: 8%

How did Cc1ccc(-n2ncc3c(NC4CCCCC4)ncnc32)cc1Cl do in these assays?
Peg3 imprint: -8%[10.9 µM]; p53ts 39C kill: inconclusive; p53ts 32C tox: inconclusive

What do the screens show for `Cc1ccc2nc(-c3ccc(C)c(NC(=O)CSc4ccc(Cl)cc4)c3)oc2c1`?
Peg3 imprint: 9%[10.9 µM]; p53ts 39C kill: -20%; p53ts 32C tox: -19%

What do the screens show for `Nc1ccc2nc(-c3ccc(Cl)cc3)[nH]c2c1`?
Peg3 imprint: -79%; p53ts 39C kill: 10µM*; p53ts 32C tox: 13µM*

What do the screens show for `Oc1c([C@H](Nc2ccccn2)c2ccccc2)ccc2cccnc12`?
Peg3 imprint: -15%[10.9 µM]; p53ts 39C kill: inconclusive; p53ts 32C tox: -16%[9.22 µM]

Results for CC(C)=CC(=O)Nc1ccccc1C(N)=O ?
Peg3 imprint: -8%; p53ts 39C kill: 16%; p53ts 32C tox: 5%

How did Cc1ccc(NC(=O)CSc2[nH]c(=O)ncc2C)cc1 do in these assays?
Peg3 imprint: -21%[10.9 µM]; p53ts 39C kill: 10µM*; p53ts 32C tox: 0.1µM*

How did Cc1ccc(C)c(N2CCN(C(=O)C3CCN(S(=O)(=O)c4ccc5[nH]c(=O)oc5c4)CC3)CC2)c1 do in these assays?
Peg3 imprint: -15%[10.9 µM]; p53ts 39C kill: inconclusive; p53ts 32C tox: -1%

What do the screens show for `Cc1ccccc1C(=O)NNc1ncnc2c1cnn2-c1cccc(Cl)c1`?
Peg3 imprint: -5%[10.9 µM]; p53ts 39C kill: 35%; p53ts 32C tox: -4%

What do the screens show for `NCCc1ccc(O)c(O)c1`?
Peg3 imprint: -41%; p53ts 39C kill: inconclusive; p53ts 32C tox: 13µM*!

What do the screens show for `Cc1ccnc(NC(=O)CCC2CCCCC2)c1`?
Peg3 imprint: -32%; p53ts 39C kill: 13µM*; p53ts 32C tox: 13µM*

What do the screens show for `CCc1nnc(NC(=O)c2ccc(S(=O)(=O)N(CC)CC)cc2)s1`?
Peg3 imprint: -6%; p53ts 39C kill: 10%; p53ts 32C tox: 2%

Results for CN(C)C(=O)c1ccc(-c2ccc3ncnc(Nc4ccccc4)c3c2)cc1 ?
Peg3 imprint: -12%; p53ts 39C kill: 4%; p53ts 32C tox: 14%

How did COc1ccccc1CNC(=O)c1ccc2c(c1)nc(C)n2-c1ccccc1OC do in these assays?
Peg3 imprint: 5%[10.9 µM]; p53ts 39C kill: 8%; p53ts 32C tox: 11%

How did O=C(c1csnn1)N1CCC2(CCCN(c3ccc(-c4ccccc4)cc3)C2)CC1 do in these assays?
p53ts 39C kill: -17%; p53ts 32C tox: -21%

How did Cc1ccc(C(=O)Nc2ccccc2C(=O)NC(CC(=O)O)C(=O)O)cc1 (configuration not stated) do in these assays?
Peg3 imprint: -31%; p53ts 39C kill: -25%; p53ts 32C tox: -24%

Results for COc1ccc(NC(=O)c2ccc3c(=O)n4nc(Nc5ccccc5C)sc4nc3c2)cc1Cl ?
Peg3 imprint: 25%[10.9 µM]; p53ts 39C kill: 7.9µM*; p53ts 32C tox: 10µM*

Results for COc1ccc(CNc2ncnc3c2cnn3-c2ccc(C)c(C)c2)cc1 ?
Peg3 imprint: -12%[10.9 µM]; p53ts 39C kill: -25%; p53ts 32C tox: -4%

Results for Cc1ccc(O)c(NC(=O)c2cc(-c3ccccc3O)no2)c1 ?
Peg3 imprint: -5%[10.9 µM]; p53ts 39C kill: 7%; p53ts 32C tox: 10%

Results for CCCn1c(Nc2nc3ccccc3n2C)nc2ccccc21 ?
Peg3 imprint: -38%; p53ts 39C kill: 10µM*; p53ts 32C tox: inconclusive

What do the screens show for `Cn1c(=O)c(-c2cccs2)nc2cnc(OCc3ccccc3)nc21`?
Peg3 imprint: 1%; p53ts 39C kill: 7%; p53ts 32C tox: 13%

What do the screens show for `COc1ccc(C2c3c(-c4ccccc4O)n[nH]c3C(=O)N2CCc2ccccc2)cc1` (configuration not stated)?
Peg3 imprint: -7%[10.9 µM]; p53ts 39C kill: inconclusive; p53ts 32C tox: 47%

Results for O=C(Nc1cccc(-c2nnc(-c3ccccc3)o2)c1)c1ccc(Br)o1 ?
Peg3 imprint: -23%; p53ts 39C kill: 25µM*; p53ts 32C tox: inconclusive

How did CCC(C)NC(=O)CSc1c2c(nc3cc(Cl)ccc13)CCCC2 (configuration not stated) do in these assays?
Peg3 imprint: -13%[10.9 µM]; p53ts 39C kill: -10%; p53ts 32C tox: 2%

How did CCc1ccc(CNc2ncnc3onc(-c4ccc(Cl)cc4)c23)cc1 do in these assays?
Peg3 imprint: -12%[10.9 µM]; p53ts 39C kill: -21%; p53ts 32C tox: 5%

How did CN1c2cc(Cl)ccc2-c2nc(SCC(=O)Nc3ccc(F)cc3F)ncc2S1(=O)=O do in these assays?
Peg3 imprint: -8%[10.9 µM]; p53ts 39C kill: 10µM*; p53ts 32C tox: -12%

Results for CC(C)(C)OC(=O)N1CCC(c2c(C(=O)NCc3ccc(F)cc3)cnn2-c2ccc(F)cc2)CC1 ?
Peg3 imprint: 6%[10.9 µM]; p53ts 39C kill: -1%; p53ts 32C tox: 26%

What do the screens show for `O=C(O)c1c2c(c(O)c3c1CN(C1CCCCC1)CO3)OCN(C1CCCCC1)C2`?
Peg3 imprint: 1%[10.9 µM]; p53ts 39C kill: 12%[9.22 µM]; p53ts 32C tox: -9%[9.22 µM]

What do the screens show for `CCOC(=O)N1CCC(NC(=O)c2c(C)nn(-c3cccc(C)c3)c2-n2cccc2)CC1`?
Peg3 imprint: -5%[10.9 µM]; p53ts 39C kill: -14%; p53ts 32C tox: 0%

How did CCOc1ccc(-c2nnc(-c3ccco3)o2)cc1OCC do in these assays?
Peg3 imprint: 5%; p53ts 39C kill: -11%; p53ts 32C tox: 0%

Results for CCOc1cc(C(=O)OCc2cc(=O)n3nc(CC)sc3n2)cc(OCC)c1OCC ?
Peg3 imprint: -8%[10.9 µM]; p53ts 39C kill: -11%; p53ts 32C tox: -3%

How did Cc1cccc(-c2noc(-c3ccc(NCc4cccnc4)c([N+](=O)[O-])c3)n2)c1 do in these assays?
Peg3 imprint: -5%[10.9 µM]; p53ts 39C kill: -21%; p53ts 32C tox: -23%

What do the screens show for `Cc1ccc(-n2c(SCc3ccccc3C)nc3[nH]ncc3c2=O)cc1C`?
Peg3 imprint: -12%[10.9 µM]; p53ts 39C kill: 25µM*; p53ts 32C tox: 15%

How did Cc1ccc(Cn2c(C(=O)O)c(CNCc3ccc(OC(C)C)cc3)c3ccc(C)cc32)cc1 do in these assays?
Peg3 imprint: -14%[10.9 µM]; p53ts 39C kill: 16µM*; p53ts 32C tox: -7%
